Source: paper PMC5700166
Where a chain is given by its changes, count along the chain named.

Legend:
Experiment in all cases: protein-binding microarray (PBM); PBM: ~300 nM protein, 6 mM HEPES pH 7.8, 80 mM KCl, 0.5 mM EDTA, 0.5 mM EGTA, 6% glycerol, 35 ng/ul poly-dIdC, 1% milk, 1 h, room temperature; Ap Aiptasia and Nv Nematostella (sea anemones) / Co Capsaspora / Aq Amphimedon (sponge) / Dm Drosophila / Hu human; RHD is the Rel homology domain; high values mean tight binding
Details in all cases: dsDNA, one strand shown
GST-Ap-NF-kB RHD = target: T1, GST-Ap-NF-kB RHD (Exaiptasia pallida (Aiptasia), UniProt A0A913YAJ5 2-422)
T1 sequence: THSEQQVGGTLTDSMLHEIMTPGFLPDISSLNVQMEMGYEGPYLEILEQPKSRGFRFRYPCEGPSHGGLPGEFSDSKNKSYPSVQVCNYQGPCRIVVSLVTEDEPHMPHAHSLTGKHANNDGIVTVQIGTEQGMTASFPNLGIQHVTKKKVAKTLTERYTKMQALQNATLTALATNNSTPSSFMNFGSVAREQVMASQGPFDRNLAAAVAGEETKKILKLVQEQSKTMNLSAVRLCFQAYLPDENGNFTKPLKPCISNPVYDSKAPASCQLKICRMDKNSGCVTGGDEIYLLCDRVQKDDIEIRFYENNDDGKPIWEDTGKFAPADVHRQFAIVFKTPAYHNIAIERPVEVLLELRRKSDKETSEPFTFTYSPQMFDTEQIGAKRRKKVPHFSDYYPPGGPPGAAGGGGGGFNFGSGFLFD

[1] = target: T2, GST-Nv-NF-kB (Cys allele) (Nematostella vectensis, UniProt E5G601 2-411)
T2 sequence: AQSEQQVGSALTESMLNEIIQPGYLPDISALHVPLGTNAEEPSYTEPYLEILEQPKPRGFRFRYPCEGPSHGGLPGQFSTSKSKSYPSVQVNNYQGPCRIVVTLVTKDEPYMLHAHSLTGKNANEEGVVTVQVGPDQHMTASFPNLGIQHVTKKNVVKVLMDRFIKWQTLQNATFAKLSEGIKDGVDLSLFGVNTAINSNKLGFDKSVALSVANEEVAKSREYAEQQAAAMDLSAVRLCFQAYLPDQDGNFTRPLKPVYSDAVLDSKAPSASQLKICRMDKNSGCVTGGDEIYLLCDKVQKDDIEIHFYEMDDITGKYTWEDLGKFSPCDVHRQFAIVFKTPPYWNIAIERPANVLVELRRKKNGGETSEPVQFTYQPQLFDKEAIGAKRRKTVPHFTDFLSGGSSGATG

[2] = target: T3, GST-Nv-NF-kB (Ser allele) (Nematostella vectensis, UniProt A7UNT2 2-411)
T3 sequence: T2 sequence with Q21R, C66S, S207N, E215Q, V217A, E225K, A268E, D399E

GST-Co-NF-kB = target: T4, GST-Co-NF-kB (Capsaspora owczarzaki, UniProt F1ARL5 200-546)
T4 sequence: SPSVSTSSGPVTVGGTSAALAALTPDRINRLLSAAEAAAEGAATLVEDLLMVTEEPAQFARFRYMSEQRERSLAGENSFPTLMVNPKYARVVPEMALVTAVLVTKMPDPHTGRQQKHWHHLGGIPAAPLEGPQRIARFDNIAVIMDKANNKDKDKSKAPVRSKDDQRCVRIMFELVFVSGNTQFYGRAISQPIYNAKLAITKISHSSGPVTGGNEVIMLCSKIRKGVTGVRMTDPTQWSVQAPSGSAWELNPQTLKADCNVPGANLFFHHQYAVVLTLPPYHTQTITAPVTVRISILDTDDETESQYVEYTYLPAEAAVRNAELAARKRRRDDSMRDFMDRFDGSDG

GST-Dm-Relish = target: T5, GST-Dm-Relish (Drosophila melanogaster, UniProt Q94527 99-473)
T5 sequence: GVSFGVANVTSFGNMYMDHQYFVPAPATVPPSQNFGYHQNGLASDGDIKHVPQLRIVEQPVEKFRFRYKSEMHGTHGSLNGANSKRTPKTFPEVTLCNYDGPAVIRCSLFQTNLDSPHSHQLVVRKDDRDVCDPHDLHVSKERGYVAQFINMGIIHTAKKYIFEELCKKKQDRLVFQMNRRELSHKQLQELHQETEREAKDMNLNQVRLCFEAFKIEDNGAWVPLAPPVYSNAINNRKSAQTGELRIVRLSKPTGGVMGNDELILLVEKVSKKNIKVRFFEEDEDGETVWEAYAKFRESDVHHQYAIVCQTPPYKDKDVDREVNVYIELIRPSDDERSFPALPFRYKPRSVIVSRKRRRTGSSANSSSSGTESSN

GST-Aq-NF-kB = target: T6, GST-Aq-NF-kB (Amphimedon queenslandica, UniProt A9Y5G7 2-389)
T6 sequence: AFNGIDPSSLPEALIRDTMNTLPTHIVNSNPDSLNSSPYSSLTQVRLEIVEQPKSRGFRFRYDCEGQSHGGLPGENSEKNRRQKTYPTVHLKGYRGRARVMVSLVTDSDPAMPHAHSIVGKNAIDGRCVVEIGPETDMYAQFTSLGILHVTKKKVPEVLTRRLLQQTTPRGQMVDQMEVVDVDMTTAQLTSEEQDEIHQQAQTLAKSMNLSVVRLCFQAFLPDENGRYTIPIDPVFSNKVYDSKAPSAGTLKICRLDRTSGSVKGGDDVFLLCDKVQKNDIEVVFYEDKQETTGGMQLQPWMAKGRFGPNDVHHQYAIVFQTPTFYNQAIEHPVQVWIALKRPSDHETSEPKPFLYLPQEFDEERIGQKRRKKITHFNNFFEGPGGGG

GST-Hu-p50 = GST-Hu-p50 (Homo sapiens, UniProt P19838 7-356)
Chain of GST-Hu-p50 (P19838 7-356): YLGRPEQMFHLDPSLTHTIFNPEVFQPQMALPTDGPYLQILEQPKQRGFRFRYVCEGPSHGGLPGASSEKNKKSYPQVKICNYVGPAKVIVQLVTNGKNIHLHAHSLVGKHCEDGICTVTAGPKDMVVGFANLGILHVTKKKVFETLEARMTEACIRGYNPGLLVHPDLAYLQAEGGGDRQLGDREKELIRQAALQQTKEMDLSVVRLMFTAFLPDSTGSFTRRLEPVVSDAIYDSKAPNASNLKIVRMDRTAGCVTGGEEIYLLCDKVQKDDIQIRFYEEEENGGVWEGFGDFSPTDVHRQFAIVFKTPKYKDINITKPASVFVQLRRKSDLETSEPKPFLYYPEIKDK

Sequence	binding signal (GST-Ap-NF-kB RHD)	binding signal [1]	binding signal [2]	binding signal (GST-Co-NF-kB)	binding signal (GST-Dm-Relish)	binding signal (GST-Aq-NF-kB)	binding signal (GST-Hu-p50)
CCGATTAACATCAGGGAAATCAATGATGTTAATCGGGTCTTGATTCGCTTGACGCTGCTG	2.16 z-score	3.6 z-score	4.65 z-score	3.49 z-score	1.09 z-score	2.67 z-score	2.57 z-score
CCGATTAACATCAGGGGAAATTATGATGTTAATCGGGTCTTGATTCGCTTGACGCTGCTG	8.88 z-score	10.5 z-score	12.1 z-score	9.24 z-score	6.62 z-score	7.99 z-score	6.95 z-score
CCGATTAACATCAGGGGACTCACTGATGTTAATCGGGTCTTGATTCGCTTGACGCTGCTG	5.12 z-score	4.13 z-score	4.07 z-score	3.05 z-score	8.85 z-score	4.46 z-score	4.32 z-score
CCGATTAACATCAATAAACCCCCTGATGTTAATCGGGTCTTGATTCGCTTGACGCTGCTG	7.76 z-score	6.85 z-score	7.79 z-score	2.94 z-score	9.45 z-score	6.33 z-score	6.85 z-score
CCGATTAACATCAGGGGATTGGATGATGTTAATCGGGTCTTGATTCGCTTGACGCTGCTG	4.77 z-score	4.99 z-score	6.52 z-score	2.06 z-score	2.73 z-score	3.69 z-score	4.98 z-score
CCGATTAACATCAGGGGATTCCATGATGTTAATCGGGTCTTGATTCGCTTGACGCTGCTG	9.19 z-score	9.04 z-score	9.49 z-score	3.19 z-score	10 z-score	6.89 z-score	6.77 z-score
